Compound activity as filed in PubChem BioAssay.
In the library only some 9.5% were active in any assay of this set; here they are far more common.
Pf growth 96h: P. falciparum growth inhibition at 96 hours | Potency, µM (titrated, usually from 28.7 µM), inactives show top-dose activity change, negative = inhibition, usual class: inhibitors | hit rate 6.9% among 320,000 | P. falciparum luciferase reporter growth, 96 h; active means well fitted inhibition curve with a large enough effect; inconclusive means small, poorly fitted or top-dose-only effect, or another doubt; inactive means no such curve, though single readings can be large or run the other way; further: potency means the concentration at half of the fitted maximal effect; on the % scale 0 is the no-effect control and ±100 the full control effect
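Parasite growth measured via integrated firefly luciferase reporter in P. falciparum. Infected erythrocytes at 2% hematocrit, 0.05% parasitemia final were treated 96 hours at 37 C under 5% CO2, and luminescence was read.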
SARS PLP yeast: blocks SARS-CoV papain-like protease in a yeast assay | S. cerevisiae expressing SARS-CoV PLpro, growth rescue | Potency, µM (series often up to 32.9 µM), for inactives: at the top dose activity, positive = growth rescue, actives largely listed as activators | hit rate 0.19% among 330,000 | AID 485353; further: potency means the concentration at half of the fitted maximal effect; 0% is about no effect; nearly all actives have a fitted effect of over 55% in size
Pf growth 48h: inhibits P. falciparum growth in the first generation, 48 h | Potency, µM (titrated, usually from 28.7 µM), for the others: at the highest dose activity change, negative = inhibition, most hits filed as inhibitors | P. falciparum luciferase growth in erythrocytes, 48 h | hit rate 5.9% among 310,000; active means well fitted inhibition curve with a large enough effect; inconclusive means small, poorly fitted or top-dose-only effect, or another doubt; inactive means no such curve, though single readings can be large or run the other way; further: potency means the concentration at half of the fitted maximal effect; on the % scale 0 is the no-effect control and ±100 the full control effect
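Luciferase-expressing P. falciparum in infected erythrocytes (2% hematocrit, 0.1% parasitemia final) in RPMI 1640/0.5% Albumax were exposed to compound for 48 hours at 37 C, 5% CO2; growth read as luminescence.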
NS1 inh: influenza NS1 inhibition | Potency, µM (series often up to 46.1 µM), for the others: at the top dose activity, positive = more growth | hit rate 0.4% among 270,000 | AID 2326; further: potency means the concentration at half of the fitted maximal effect; actives are rising curves; nearly all actives have a fitted effect of over 50% in size
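Read-out: OD600 growth recovery of NS1-expressing budding yeast. Cells grown overnight at 30C in -URA glucose medium, washed, resuspended and diluted 1:100 in 2% galactose assay medium, pH 6.0. Same strain lacking NS1 served as positive control.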
RE007 growth inh: less growth of the S. pombe RE007 Vpr strain; S. pombe RE007 Vpr strain, BacTiter-Glo ATP luminescence, 24 h; Potency, µM (doses to about 92.2 µM), inactives show top-dose activity change, negative = less growth, actives largely listed as inhibitors; hit rate 0.21% among 360,000; AID 651644; active means well fitted falling curve with a large enough effect; inconclusive means small, poorly fitted or top-dose-only effect; inactive means no such curve, though single readings can be large or run the other way; further: potency means the concentration at half of the fitted maximal effect; on the % scale 0 is the no-effect control and ±100 the full control effect; nearly all actives have a fitted effect of over 50% in size
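Fission yeast RE007 carrying one integrated HIV-1 vpr copy, seeded at OD 0.01 in PMG+AL medium with 23 nL pinned compound. Grown 24 h at 30 degrees; viability read by BacTiter-Glo luminescence after 5 min.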
NS1 inh valid: influenza NS1 function inhibition validation; shares compounds with NS1 inh; influenza NS1 function cell assay, 15-point titration; activity change, negative = inhibition, % at 32.9 µM; 1,400 tested, under 10 active; further: 0% is about no effect
Flu PR8 replic: influenza virus titer reduction, NS1 project; MDCK infected influenza A/PR/8/34, virus titer TCID50; hits give low values; hit rate 30% among 95; shares compounds with NS1 inh; AID 504647; virus titer (log TCID50), log10 TCID50 at 5 µM; call rule not given here
Active calls of the source: *; ? = inconclusive; / = no result shown; [ ] = dose if it differs, or a comment. Unless noted, the call rests on the fitted dose curve.

SMILES | Pf growth 96h | SARS PLP yeast | Pf growth 48h | NS1 inh | RE007 growth inh | NS1 inh valid | others
Cc1cc(OCC(=O)N[C@@H](CSCc2ccccc2)C(=O)O)c2c(C)c(C)c(=O)oc2c1 | 10.4µM* | -0.1% | ? | 12.6µM* | -9.6% | ?
CCOC(=O)C1=CCN(S(=O)(=O)c2ccc(C)cc2)C1c1cccc(Cl)c1 (stereo not drawn) | / | / | / | / | 9.5% | /
O=C(Cn1cc2c(n1)CCCC2)NCCCN1CCN(C2CCCCC2)CC1 | 77.0% | 2.7% | 19.6% | 8.91µM* | -4.6% | 7.5
COc1ccc(NC(=O)C2(C)CCCN2C(=O)C(C)C)cc1OC (stereo not drawn) | / | / | / | / | -5.6% | /
CN1CCN(C(CNC(=O)C(=O)Nc2ccc3c(c2)OCCO3)c2ccc(F)cc2)CC1 (stereo not drawn) | ? | -0.3% | ? | / | 6.5% | /
Cc1ccc(S(=O)(=O)N2CCN(C(=O)CC(C)n3cncn3)CC2)cc1C (stereo not drawn) | 10.2% | 3.7% | 9.6% | ? | -11.3% | -9.1
O=C(Nc1ccnn1C1CCN(Cc2ccccc2)CC1)C1CCCC1 | -8.4% | 5.0% | ? | -3.1% | 8.1% | /
CCCCCCn1c(COc2ccccc2F)nnc1SCC(=O)c1c(N)n(C)c(=O)n(C)c1=O | ? | -12.4% | ? | ? | / | -3.5
CCc1cccc(NC(=O)c2cccc3c2C(=O)N(C2CCCCC2)C3)c1 | ? | 0.6% | ? | -5.7% | 1.2% | /
Cc1ccc(-n2nc(C)c3c2OC(N)=C(C#N)C3c2ccco2)cc1 (stereo not drawn) | 46.9% | -0.9% | -20.7% | ? | -17.4% | /
COc1ccccc1-n1c(SCC(=O)Nc2cccc(C(=O)O)c2)nnc1-c1ccccc1C | 52.2% | 17.3% | -12.1% | 12.6µM* | -6.2% | 30.1
CCOC(=O)C1=C(c2ccccc2)N=c2s/c(=C\c3cc(OC)c(OC)c(OC)c3)c(=O)n2C1c1cccs1 (stereo not drawn) | ? | 13.2% | 0.657µM* | 22.4µM* | 1.4% | 13.7
O=C(CSc1nnnn1-c1ccc(C(=O)O)cc1)NC1CC1 | ? | ? | 0.7% | 3.5% | 0.2% | /
CCOc1cc(/C=N/NC(=O)COc2ccc(Cl)cc2)ccc1OS(=O)(=O)c1ccccc1 | ? | 22.1% | / | 2µM* | 7.4% | ? | Flu PR8 replic=7.66
O=C(Cc1ccsc1-c1ccccc1)NO | 15.0% | 1.8% | 13.1µM* | ? | 5.1% | 8.0
COc1ccccc1C(=O)N(Cc1sccc1C)C1CCS(=O)(=O)C1 (stereo not drawn) | 2.08µM* | -10.1% | 1.6% | 3.16µM* | 9.5% | 3.0
O=C(N/N=C/C=C\c1ccccc1[N+](=O)[O-])c1cc(-c2ccccc2)nc2ccccc12 | -7.3% | -1.4% | ? | 7.08µM* | 12.3% | 10.8
CCCCOc1ccccc1NC(=O)c1ccc(=O)[nH]c1 | -1.3% | -3.5% | 4.7% | ? | -0.8% | 0.7
COc1ccc(C2/C=C\CN(S(=O)(=O)c3ccc4ccccc4c3)CC(=O)N2Cc2ccc(F)cc2)cc1 (stereo not drawn) | ? | 1.7% | 13.1µM* | 2.82µM* | 2.5% | -31.4 | Flu PR8 replic=8
Cc1oc(-c2cccs2)nc1CNC[C@H]1O[C@@H](n2cnc3c(N)ncnc32)[C@H](O)[C@@H]1O | / | 2.7% | / | / | -15.4% | /
COCc1nnc(NC(=O)c2ccc(S(=O)(=O)N3CCCc4ccccc43)cc2)o1 | ? | 16.6% | ? | / | 16.2% | /
COc1cc(NC(=O)c2ccccc2)c(OC)cc1NC(C)=O | -2.1% | -3.3% | 2.4% | ? | -0.2% | 1.0
Cc1cc(O)ccc1Nc1nc(-c2sc(N)nc2C)cs1 | 8.7% | 1.7% | -11.8% | 11.2µM* | -9.2% | 5.7
Cc1cc(NC(=O)CCN2CCN(CCO)CC2)ccc1Br | 0.0% | 4.4% | ? | -26.7% | 2.9% | /
CCOc1ccc(-c2cn(-c3ccccc3OC)c(=S)[nH]2)cc1 | 21.5% | 1.1% | ? | ? | -6.3% | -33.7
SMILES | Pf growth 96h | SARS PLP yeast | Pf growth 48h | NS1 inh | RE007 growth inh | NS1 inh valid | others
COc1cccc(C2=NNC(=NCc3ccccc3)SC2)c1 | 0.0% | -1.9% | ? | / | 7.0% | /
CCOC1CCCc2oc(-c3ccc(OC)cc3)c(C(=O)NCCCCO)c21 (stereo not drawn) | / | / | / | / | 2.1% | /
CCCCC[C@]12Cc3ccccc3C(O1)C1=C(CC(C)(C)CC1=O)O2 | ? | -8.7%[6.58 µM] | 34.1%[5.75 µM] | -6.2% | / | /
Cc1c(C(=O)N2CCN(Cc3ccc4c(c3)OCO4)CC2)sc2ncnc(N3CCN(c4ccccc4)CC3)c12 | ? | -10.8% | 9.2% | 2.51µM* | -6.0% | ?
CCCN1CCN(C(=S)Nc2ccc([N+](=O)[O-])cc2)CC1 | -102.3% | -22.1% | -14.9% | -8.5% | -19.9% | /
O=c1[nH]c(C2CCN(S(=O)(=O)c3ccc(C(F)(F)F)cc3)CC2)nc2c1nnn2Cc1ccccc1 | ? | -3.6% | ? | ? | -4.7% | /
COCC(C)N=C1NN=C(c2c[nH]c3ccccc23)CS1 (stereo not drawn) | 0.0% | 12.8% | 138.8% | ? | 4.4% | -2.4
O=C(NCc1ccc2[nH]c3c(c2c1)CCCC3)c1ccc(S(=O)(=O)N2CCCCC2)cc1 | 10.4µM* | 1.5% | ? | 5.01µM* | -9.8% | 6.2
Cc1ccc(NC(=O)C2CCN(S(=O)(=O)c3ccc4c(c3)CCCC(=O)N4)CC2)cc1N(C)C | ? | 8.1% | ? | -14.1% | 3.6% | /
COC(=O)CCCNC(=O)CN1CC(c2ccccc2)CC1=O (stereo not drawn) | 7.0% | 1.6% | 11.3% | ? | 19.7% | 5.4
COc1cc(C(=O)NC(=S)Nc2ccc(N3CCCC3)cc2)cc(OC)c1OC | ? | 5.3% | 9.28µM* | 12.6µM* | 4.6% | 2.9
COc1ccc(/C=N/NC(=O)COc2cc(C)cc(C)c2)cc1COC(C)=O | 0.3% | -8.8% | 6.1% | 1.5% | 14.2% | /
COc1ccc2c(c1)C(c1ccccc1)=NNC(c1ccco1)=N2 | ? | -7.9% | ? | ? | -24.6% | -15.4
Cc1cc2oc(=O)cc(CN3CCN(S(=O)(=O)c4ccc5c(c4)OCCO5)CC3)c2cc1C | ? | -0.7% | ? | 1.7% | -1.7% | /
CCn1nc(C(=O)OCc2cccc(S(=O)(=O)N(C)C)c2)c2ccccc2c1=O | 39.4% | 1.4% | 75.4% | ? | -1.7% | ?
Cc1[nH]n(-c2ccc(F)cc2)c(=O)c1/C=N/c1sc2c(c1C#N)CCCC2 | 250.2% | -1.1% | 62.4% | 1.5% | -4.8% | /
CCOc1ccc(C2/C(=C(\O)c3ccc4c(c3)OCCO4)C(=O)C(=O)N2CCN2CCOCC2)cc1OC (stereo not drawn) | ? | 6.9% | 14.6% | 27.3% | -10.8% | /
O=C(CSc1nnc(CNC(=O)c2ccco2)o1)Nc1cccc(F)c1 | 59.8% | -0.6% | 27.9% | -8.3% | -0.7% | /
CSc1cccc(NC(=O)C2CCCN(S(=O)(=O)c3cccs3)C2)c1 (stereo not drawn) | 20.5% | -1.9% | ? | 28.8% | -8.7% | /
COc1ccc(-c2ccc(C(=O)Nc3cccc(NS(C)(=O)=O)c3)c3occc23)c(C)c1 | / | / | / | / | 2.4%[18.4 µM] | /
Cc1ccccc1N1CCN(C(=O)c2cc(C3CC3)nn2-c2ccccc2)CC1 | ? | -13.5% | ? | / | 4.0% | /
